The text below walks through data of PubChem BioAssay (Tox21).

Test [1] is described as follows: Nuclear factor erythroid 2-related factor 2/antioxidant responsive element (Nrf2/ARE) small molecule agonists: qHTS cell viability counter screen in human keratinocytes (AID 1919968; active = well fitted curve in the direction sought with a large enough effect in the repeat runs; an effect the other way counts as inactive or inconclusive; also: nearly all actives have a fitted effect of over 55% in size; also: potency is read from the fitted curve at half-maximal effect). Put shortly: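 CellTiter-Fluor fluorescence, read 1 h after reagent, gave viability in the same wells as the ARE-luciferase assay. KeratinoSens cells (1,500/well) had 23 h compound exposure at 37 C/5% CO2 following 5 h plating.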

Test [2] in a line: Nuclear factor erythroid 2-related factor 2/antioxidant responsive element (Nrf2/ARE) small molecule agonists: luciferase reporter gene qHTS assay in human keratinocytes (AID 1919969). Also: nearly all actives have a fitted effect of over 35% in size. Also: potency is read from the fitted curve at half-maximal effect. A general note: A reporter such as luciferase makes a cellular process visible.
Test [3] has as its target Gonadotropin-releasing hormone receptor (Homo sapiens) (UniProt P30968). Description: Human gonadotropin-releasing hormone receptor (GnRHR) small molecule agonists, calcium flux assay in GnRHR-HEK293 cells (AID 1920063). Also: nearly all actives have a fitted effect of over 35% in size. Put shortly:
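Agonist mode: compounds at 15 concentrations, in triplicate, went onto calcium dye-loaded GnRHR-HEK293 cells. Intracellular calcium was then followed as 480/540 nm fluorescence at 1 s intervals over 3 min.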
(In general: Calcium assays in cells follow changes in intracellular calcium, usually with a dye or a luminescent sensor.)

In test [4] the target is KiSS-1 receptor (Homo sapiens) (UniProt Q969F8). The experiment in a line: Human kisspeptin (KISS1R) small molecule agonists, calcium flux assay in KISS1R-HEK293 cells (AID 1920064; active = well fitted curve in the direction sought with a large enough effect in the repeat runs; an effect the other way counts as inactive or inconclusive). The gist of the method: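 Agonist mode: intracellular calcium rise tracked at 1 s intervals over 3 min (480/540 nm) immediately after compound addition to dye-loaded KISS1R-HEK293 stable cells. Each compound tested at 15 concentrations in triplicate.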
KiSS-1 receptor (Homo sapiens), sequence (Q969F8 whole entry, looked up): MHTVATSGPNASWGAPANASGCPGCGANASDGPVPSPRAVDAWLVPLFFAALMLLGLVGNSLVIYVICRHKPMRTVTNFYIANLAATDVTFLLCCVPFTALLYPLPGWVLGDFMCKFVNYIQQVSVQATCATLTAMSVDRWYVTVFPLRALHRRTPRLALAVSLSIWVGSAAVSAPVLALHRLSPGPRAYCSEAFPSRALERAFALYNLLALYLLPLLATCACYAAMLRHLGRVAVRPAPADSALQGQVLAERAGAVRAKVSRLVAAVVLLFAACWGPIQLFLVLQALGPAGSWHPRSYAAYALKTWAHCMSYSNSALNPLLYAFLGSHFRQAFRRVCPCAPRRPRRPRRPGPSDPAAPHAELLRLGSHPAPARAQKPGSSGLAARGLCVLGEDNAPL

Test [5] can be described thus: G protein-coupled receptor (GPCR) small molecule agonists, calcium flux assay: HEK293 wild type cell line counter screen (AID 1920065). The gist of the method:
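Calcium flux counter screen: compound added in agonist mode at 15 concentrations in triplicate to dye-loaded parental HEK293 cells. Fluorescence (480/540) read kinetically for 3 min; ATP served as positive control.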

Test [6] is described as follows: p53 small molecule agonists, cell-based qHTS assay with rat liver microsomes (AID 1963578). The gist of the method: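 Compound in DMSO added to p53RE-bla cells 5 h post-plating; rat microsomes/NADPH 0.5 mg/mL final; 16 h, 37 C; LiveBLAzer 2 h RT.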
For orientation: qHTS replaces the single test concentration by a dilution series.

Test [7] in a line: p53 small molecule agonists, cell-based qHTS assay: qHTS cell viability counter screen (AID 1963581). Also: nearly all actives have a fitted effect of over 45% in size. Put shortly:
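Counter screen read by CellTiter-Glo luminescence (ATP content, 30 min at room temperature), run in the same wells as the beta-lactamase reporter read. HCT-116 p53RE-bla cells saw compounds for 16 h at 37 C.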

Test [8] in a line: p53 small molecule agonists, cell-based qHTS assay (AID 1963582; active = well fitted activation curve with a large enough effect in the signal ratio in the repeat runs, not every such curve was filed as active; the % refers to the signal ratio). Put shortly: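 Read-out is beta-lactamase FRET fluorescence after 2 h at room temperature with LiveBLAzer B/G substrate. p53 response element-bla cells were treated 16 h at 37 C with compounds in DMSO, added 5 h after seeding.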
The target of test [9] is 5-hydroxytryptamine receptor 2A (Homo sapiens) (UniProt P28223). The experiment in a line: 5-hydroxytryptamine receptor 2A (HTR2A) small molecule antagonists, cell-based qHTS assay (AID 1963586). Also: nearly all actives have a fitted effect of over 45% in size. The gist of the method: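 CHO cells stably expressing human HTR2A were plated for 18 h at 37 C, then loaded with calcium dye for 1 h. Compounds were preincubated 5 min at room temperature before DOI (4 nM solution) was added. Kinetic fluorescence was read for 3 min.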
5-hydroxytryptamine receptor 2A (Homo sapiens), sequence (P28223 whole entry, looked up): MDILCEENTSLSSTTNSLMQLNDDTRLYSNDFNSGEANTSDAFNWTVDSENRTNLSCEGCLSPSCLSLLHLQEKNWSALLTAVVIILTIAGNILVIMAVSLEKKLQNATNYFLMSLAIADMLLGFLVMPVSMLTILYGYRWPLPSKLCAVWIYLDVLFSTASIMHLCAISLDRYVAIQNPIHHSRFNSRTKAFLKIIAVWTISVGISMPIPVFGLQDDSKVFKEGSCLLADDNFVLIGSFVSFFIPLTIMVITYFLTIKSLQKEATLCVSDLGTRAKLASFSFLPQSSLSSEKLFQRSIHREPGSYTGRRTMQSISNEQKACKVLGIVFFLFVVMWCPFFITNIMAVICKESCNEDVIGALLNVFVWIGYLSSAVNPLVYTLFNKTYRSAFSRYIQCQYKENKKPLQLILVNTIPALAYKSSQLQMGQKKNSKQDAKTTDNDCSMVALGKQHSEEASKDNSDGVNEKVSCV

For test [10] the target is unchanged. The experiment in a line: 5-hydroxytryptamine receptor 2A (HTR2A) small molecule agonists, cell-based qHTS assay (AID 1963587). Also: nearly all actives have a fitted effect of over 30% in size. Also: potency is read from the fitted curve at half-maximal effect. The gist of the method:
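HTR2A-CHO cells, plated 18 h at 37 C/5% CO2, dye-loaded 1 h at 37 C; compounds in DMSO added by pin tool (agonist mode). Intracellular calcium flux read as kinetic fluorescence on FDSS over 2 min at 1 s intervals.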

Test [11] deals with Muscarinic acetylcholine receptor M1 (Homo sapiens) (UniProt P11229). The experiment in a line: Cholinergic receptor muscarinic 1 (CHRM1) small molecule antagonists, cell-based qHTS assay (AID 1963588). Also: nearly all actives have a fitted effect of over 40% in size. Put shortly: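 Compounds were tested at 15 concentrations in three independent runs. Dye-loaded CHRM1-CHO cells were exposed 5 min at room temperature before stimulation by acetylcholine added at 50nM. Intracellular calcium was read kinetically on FDSS for 3 min.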
Muscarinic acetylcholine receptor M1 (Homo sapiens), sequence (P11229 whole entry, looked up): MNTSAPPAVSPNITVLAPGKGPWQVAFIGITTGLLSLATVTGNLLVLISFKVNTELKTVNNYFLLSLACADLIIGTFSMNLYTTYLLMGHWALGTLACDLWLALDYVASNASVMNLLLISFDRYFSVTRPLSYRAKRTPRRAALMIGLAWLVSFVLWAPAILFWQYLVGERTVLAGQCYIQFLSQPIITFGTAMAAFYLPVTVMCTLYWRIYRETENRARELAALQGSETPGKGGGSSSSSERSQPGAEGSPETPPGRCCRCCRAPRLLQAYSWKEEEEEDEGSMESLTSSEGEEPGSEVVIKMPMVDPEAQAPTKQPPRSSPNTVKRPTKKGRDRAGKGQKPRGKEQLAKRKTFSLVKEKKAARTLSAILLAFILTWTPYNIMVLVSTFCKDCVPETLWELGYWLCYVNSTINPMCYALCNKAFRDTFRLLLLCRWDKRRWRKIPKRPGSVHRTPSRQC

The target is the same in test [12]. The experiment in a line: Cholinergic receptor muscarinic 1 (CHRM1) small molecule agonists, cell-based qHTS assay (AID 1963589). Also: nearly all actives have a fitted effect of over 35% in size. The gist of the method:
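Agonist-mode calcium-flux screen: compounds at 15 concentrations, three independent runs, were pin-transferred onto dye-loaded human CHRM1-CHO cells. Fluorescence was then recorded kinetically every second over minutes.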

A short description of test [13]: cAMP Responsive Elements (CRE) small molecule agonists, cell-based qHTS assay (AID 1963590). Put shortly: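 Agonist mode: compound added to CRE-bla HEK 293T cells (2,000/well, 18 h after plating) for 3 h at 37 C/5% CO2. Reporter activity detected via FRET beta-lactamase substrate, 2 h room-temperature loading.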
The nature of test [14]: cAMP Responsive Elements (CRE) small molecule antagonists, cell-based qHTS assay (AID 1963591; active = well fitted inhibition curve with a large enough effect in the signal ratio in the repeat runs, not every such curve was filed as active; the % refers to the signal ratio). Put shortly:
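Antagonist mode: compounds are added alongside the adenylyl cyclase activator NKH477 (0.25 uM final) to CRE-bla HEK293T cells for 3 h. LiveBLAzer FRET substrate, 2 h at room temperature, reports bla expression.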

Test [15] addresses Beta-2 adrenergic receptor (Homo sapiens) (UniProt P07550). Description: Adrenergic beta2 receptor (ADRB2) small molecule antagonists, cell-based qHTS assay (AID 1963592). Also: series mostly up to about 92 µM; nearly all actives have a fitted effect of over 50% in size. The gist of the method: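 Assay format: CHO-ADRB2 cells, 18-20hr seeding at 37C/5% CO2, then compound plus 1nM isoproterenol agonist mix for 0.5hr RT. Homogeneous time-resolved fluorescence cAMP detection after 1hr, expressed as 665/615 nm ratio.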

Test [16] shares this target. Description: Adrenergic beta2 receptor (ADRB2) small molecule agonists, cell-based qHTS assay (AID 1963593).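 Also: CHO cells stably overexpressing human ADRB2.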 Put shortly:
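CHO cells stably over-expressing ADRB2 were plated overnight at 37C, then dosed with compounds plus a stimulation mix containing 100uM IBMX and 25uM Ro-20-1724 for 0.5hr at room temperature. cAMP was measured by HTRF competition, 1hr.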

Test [17] has as its target D(2) dopamine receptor (Homo sapiens) (UniProt P14416). Description: Dopamine D2 receptor (DRD2) small molecule agonists, cell-based qHTS assay (AID 1963594). Also: nearly all actives have a fitted effect of over 35% in size. Put shortly: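 HEK293 cells stably expressing DRD2 were cultured 24 h at 37 C, then given Ro20-1724 (0.1 mM final) and compounds for 10 min at room temperature. NKH477 (200nM) was then added for 30 min. cAMP was read by HTRF.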

The target is the same in test [18]. Description: Dopamine D2 receptor (DRD2) small molecule antagonists, cell-based qHTS assay (AID 1963595; active = well fitted inhibition curve with a large enough effect in the signal ratio in the repeat runs, with a control signal flat; the % refers to the signal ratio). Put shortly:
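HEK293 cells stably expressing DRD2 were preincubated with 0.1 mM Ro20-1724, then with compound for 10 min at room temperature. Cells were stimulated with 200 nM NKH477 plus 12 nM quinpirole for 30 min, and cAMP was read by HTRF.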

Test [19] is described as follows: p53 small molecule agonists, cell-based qHTS assay with human liver microsomes: qHTS cell viability counter screen (AID 1963579). Also: nearly all actives have a fitted effect of over 45% in size. Put shortly:
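HLM-supplemented (0.5 mg/mL final) and NADPH-supplemented (0.5 mg/mL final) p53RE-bla cultures, 4,000 cells per well, were dosed with compounds in DMSO for 16 h at 37 C; luminescent ATP detection (CellTiter-Glo, 30 min, room temperature) quantified surviving cells.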

The nature of test [20]: p53 small molecule agonists, cell-based qHTS assay with rat liver microsomes: qHTS cell viability counter screen (AID 1963580). Also: nearly all actives have a fitted effect of over 45% in size. Put shortly:
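Luminescent ATP readout (CellTiter-Glo, 30 min at room temperature) reports viability of p53RE-bla HCT-116 cells after 16 h at 37 C with test compounds under metabolic activation by rat liver microsomes and NADPH at 0.5 mg/mL final each.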

A number with no mark means an inactive call. Results filed as inconclusive are left out. Active and inactive are the calls of the source. Unless noted, calls follow the shape of the full dose curve.
% is scaled to controls: 0 for no effect and ±100 for the full control effect.

D(2) dopamine receptor (Homo sapiens), sequence (P14416 whole entry, looked up): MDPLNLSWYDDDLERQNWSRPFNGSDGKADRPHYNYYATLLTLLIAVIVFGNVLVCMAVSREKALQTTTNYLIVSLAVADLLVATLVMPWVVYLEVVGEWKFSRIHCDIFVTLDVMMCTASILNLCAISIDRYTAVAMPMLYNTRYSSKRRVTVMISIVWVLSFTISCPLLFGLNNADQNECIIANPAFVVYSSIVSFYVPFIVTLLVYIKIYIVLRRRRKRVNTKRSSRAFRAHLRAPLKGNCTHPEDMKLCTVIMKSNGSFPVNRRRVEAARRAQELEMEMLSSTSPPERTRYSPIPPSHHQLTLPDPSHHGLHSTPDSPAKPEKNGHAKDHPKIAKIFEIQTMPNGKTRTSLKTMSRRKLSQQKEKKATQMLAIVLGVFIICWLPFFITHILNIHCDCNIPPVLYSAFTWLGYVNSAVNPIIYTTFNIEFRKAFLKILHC
Gonadotropin-releasing hormone receptor (Homo sapiens), sequence (P30968 whole entry, looked up): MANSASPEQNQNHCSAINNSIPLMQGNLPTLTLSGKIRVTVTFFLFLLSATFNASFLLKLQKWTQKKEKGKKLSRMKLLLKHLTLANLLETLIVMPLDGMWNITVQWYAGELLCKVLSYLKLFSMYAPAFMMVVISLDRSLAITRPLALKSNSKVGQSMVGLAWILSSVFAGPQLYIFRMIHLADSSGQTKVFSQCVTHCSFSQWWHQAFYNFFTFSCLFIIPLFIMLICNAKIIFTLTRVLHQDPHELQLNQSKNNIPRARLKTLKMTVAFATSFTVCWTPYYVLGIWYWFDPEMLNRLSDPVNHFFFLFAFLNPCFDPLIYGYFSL
Beta-2 adrenergic receptor (Homo sapiens), sequence (P07550 whole entry, looked up): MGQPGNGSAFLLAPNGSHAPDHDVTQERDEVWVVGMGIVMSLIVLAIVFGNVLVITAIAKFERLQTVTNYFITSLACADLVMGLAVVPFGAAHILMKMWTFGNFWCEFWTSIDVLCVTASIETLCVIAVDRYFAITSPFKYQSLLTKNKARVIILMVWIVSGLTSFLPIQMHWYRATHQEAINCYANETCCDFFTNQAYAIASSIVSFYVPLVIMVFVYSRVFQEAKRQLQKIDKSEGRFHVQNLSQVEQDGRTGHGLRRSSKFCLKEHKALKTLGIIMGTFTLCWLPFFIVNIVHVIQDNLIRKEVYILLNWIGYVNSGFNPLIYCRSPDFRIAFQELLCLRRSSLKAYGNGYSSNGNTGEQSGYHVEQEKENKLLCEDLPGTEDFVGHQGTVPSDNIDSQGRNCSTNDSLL

As for `O=C(O)CCC(=O)OC[C@@H](NC(=O)C(Cl)Cl)[C@H](O)c1ccc([N+](=O)[O-])cc1`, the Potency entry in test [1], in test [2], in test [3], in [6], in test [7] and in test [8] was “inactive” in each case. The Potency entry in test [9], in test [10], in [11], in test [12], in test [13] and in [14] was “inactive” in each case. The Potency result in [15], in test [16], in test [17] and in test [18] was “inactive” each time. Further, the result in [4] and in test [5] was inactive.
Regarding `O=C(O)CNCC(=O)O`, the results for the activity change, negative = cytotoxicity in test [1], in test [19] and in test [20] were 0.812% [at 8.39 µM], -6.14% [at 5.99 µM] and 8.22% [at 5.99 µM], respectively. For the same molecule, the activity, positive = activation in test [2] was -2.08% [at 8.39 µM]. Further, in test [3], the activity change was 0.0589% [at 5.22 µM, stronger effect = higher value]. Also, the activation in test [4] is 0.594% [at 6.97 µM]; in test [5] it was 0.144% [at 5.23 µM]; in test [6], 0.304% [at 5.99 µM]; in test [8], 0.447% [at 5.99 µM]; in test [10], -1.98% [at 7.02 µM]; in [12] it was 0.803% [at 6.97 µM]. Moreover, the activation in test [13] was -0.186% [at 8.39 µM]; in test [17] it was -0.477% [at 8.39 µM]. Also, the activity, negative = inhibition in test [11] was -11.9% [at 5.58 µM]. Further, the activity change, negative = inhibition is 0.325% [at 8.39 µM] in [14], -7.9% [at 8.39 µM] in [15] and -7.14% [at 8.38 µM] in test [18].
As to `Clc1cc(Cl)c(Cl)nc1Cl`, the Potency result in [1], in [2], in test [3], in test [6], in test [20] and in test [7] was “inactive” throughout. Also, the Potency result in test [8], in [13], in test [14], in test [15], in [17] and in test [18] was “inactive” in each case. Besides, the outcome in test [4] and in test [5] was inactive. In [10], the Potency was 24.6 µM (active).
On to `CCOCCOCCOC(C)=O`, for which the Potency result in test [1], in test [2], in test [3], in [6], in test [19] and in test [20] was “inactive” in each case. Also, the Potency entry in test [7], in test [8], in test [9], in test [10], in [11] and in test [12] was “inactive” in each case. Further, the Potency entry in test [13], in test [14], in test [15], in test [17] and in test [18] was “inactive” in each case. Besides, the result in [4] was inactive.
Turning to `COc1ccc(OC)c(N=Nc2c(O)ccc3ccccc23)c1`, the Potency in test [1] is 27.3 µM (active); in test [2] it was 27.3 µM (active); in [10] it was 4.36 µM (active). Further, the Potency entry in test [3], in test [6], in test [19], in test [20], in test [7] and in test [8] was “inactive” each time. The Potency entry in test [9], in test [11], in [12], in test [13], in [14] and in [16] was “inactive” each time. Further, the Potency entry in test [17] and in [18] was “inactive” throughout. The result in [4] was inactive.
For `CC1CCc2cc(F)cc3c(=O)c(C(=O)O)cn1c23` (centres undefined), the Potency entry in test [1], in test [2], in test [3], in test [6], in test [19] and in [20] was “inactive” each time. For the same molecule, the Potency entry in test [7], in [8], in test [9], in test [10], in test [11] and in [12] was “inactive” each time. Also, the Potency entry in test [14], in [15], in test [16], in [17] and in test [18] was “inactive” throughout. Besides, the result in [4] was inactive.
